Compound activity as filed in PubChem.
FMDV FLuc = Primary qHTS Assay for Foot and Mouth Disease Virus Antivirals against NCGC Sytravon and CBC Compound Libraries: Firefly Luciferase Signal | FMDV antiviral cell assay, firefly luciferase signal | Potency, µM (top dose mostly 57.5 µM), inactives show at the highest dose activity change, negative = inhibition, most hits filed as inhibitors | 0.23% of 120,000 active | AID 1745856, 2022; note: nearly all actives have a fitted effect of over 60% in size
FMDV Renilla = Primary qHTS Assay for Foot and Mouth Disease Virus Antivirals against NCGC Sytravon and CBC Compound Libraries: Renilla Luciferase Signal | AID 1745857, 2022 | 0.32% of 120,000 active | FMDV replicon cells, Renilla luciferase signal | Potency, µM (highest dose often 57.5 µM), for inactives: top-dose activity change, negative = inhibition, usual class: inhibitors; note: nearly all actives have a fitted effect of over 55% in size
* hit, by the source's call; ? = inconclusive; [ ] = remark or other dose. Shown are actives, neighbours in structure and some others; about 0.51% of the full set was active somewhere. Calls come from the whole dose curve. % is set by controls: 0 for no effect and ±100 for the full control effect; potency is the fitted concentration of half-maximal effect.

SMILES	FMDV FLuc	FMDV Renilla
Cn1c(=O)c2c(ncn2Cc2ccc(Cl)c(Cl)c2)n(C)c1=O	-28.3%	?
COc1cc(/C=C/c2ccc3cccc([N+](=O)[O-])c3n2)cc(OC)c1O	25.3%	-15.8%
COc1cc(C(=O)Nc2ccccc2-c2nc(-c3ccc(C)cc3)no2)cc(OC)c1OC	-15.2%	35.5µM*
O=C(Nc1nc(-c2cc3ccccc3oc2=O)cs1)c1ccc(Cl)cc1	-5.9%	-12.0%
CC(C#N)OC(=O)C12CC3CC(CC(O)(C3)C1)C2 (stereo unspecified)	0.7%	9.9%
O=C(CN1C(=O)c2ccccc2S1(=O)=O)c1ccc(F)cc1	11.2µM*	13.0%
CCc1ccc(-c2nc(CSCC(=O)NCCCOC)c(C)o2)cc1	25.1µM*	-22.9%
COc1ccc(/C=C2\Oc3cc(OC(=O)C(C)(C)C)ccc3C2=O)cc1OC	178.5%	23.0%
CCOc1ccc(OC(=O)c2c(-c3ccccc3Cl)noc2C)cc1	28.2µM*	?
CCNC(=O)NC(=O)C(C)Oc1ccc(C(=O)c2ccc(Cl)cc2)cc1 (stereo unspecified)	12.6µM*	?
O=C1CSc2ccc(C(=O)Nc3ccccc3)cc2N1	170.8%	5.3%
COC(=O)c1ccccc1NC(=O)CN1C(=O)CN=C(c2ccccc2Cl)c2cc(Cl)ccc21	-28.6%	-9.7%
O=C(CSCc1coc(-c2ccc(Cl)cc2)n1)N1CCCCC1	-13.2%	20µM*
O=C(CCCCn1c(=O)[nH]c2ccsc2c1=O)N1CCN(c2cccc(C(F)(F)F)c2)CC1	?	8.7%
O=C(Cn1c(=O)oc2cc(S(=O)(=O)N3CCCCC3)ccc21)NCc1ccc(F)cc1	14.7%	-14.7%
O=C(NCc1cccc(Cl)c1)c1cnc(N2CCOCC2)c2ccccc12	-28.6%	32.2%
Cc1c(Cl)cccc1NC(=O)CSc1nc(=O)n(Cc2ccncc2)c2c1CCC2	-8.3%	36.1%
Cc1ccccc1OCC(O)CN1CCN(c2nccs2)CC1 (stereo unspecified)	-5.4%	-11.6%
CCOc1ccc(NC(=O)c2cccc(CN3CCCC3=O)c2)cc1	73.2%	-2.6%
CC(C)CNC(=O)CN1CCN(c2cccc(Cl)c2)CC1	-14.3%	-13.8%
Cn1c(=O)c2c(nc(N(CCO)CCO)n2Cc2ccccc2)n(C)c1=O	2.0%	1.1%
COc1ccc(N(Cc2cccs2)S(=O)(=O)c2ccc3c(c2)oc(=O)n3C)cc1	24.5%	230.6%
COc1ccccc1CCNC(=O)Cc1c(C)c2c(cc(C)c3c(C)c(C)oc32)oc1=O	-23.2%	-16.5%
COc1ccc(-c2c(C)oc3cc(OS(=O)(=O)c4ccc(C)cc4)ccc3c2=O)cc1	3.16µM*	2.24µM*
CCS(=O)(=O)N1CCc2ccc(NC(=O)Nc3ccc(C)c(C)c3)cc21	?	4.47µM*
SMILES	FMDV FLuc	FMDV Renilla
O[C@@H](COc1cccc2ncccc12)CN1CCN(C2c3ccccc3[C@@H]3[C@H](c4ccccc42)C3(F)F)CC1 (stereo partly specified)	-12.7%[11.5 µM]	25.1µM*
COc1ccc(NC(=O)c2ccc(NC(=O)N3CCSc4ncccc43)cc2)cc1	2.5%	5.3%
Cc1cccc(NC(=O)CSc2nc(=O)n(CCN3CCOCC3)c3c2CCC3)c1C	-20.2%	-10.5%
CCCS(=O)(=O)NCCc1ccc(C(=O)O)cc1	7.4%	-9.1%
CCCCOc1ccc(CNC(=O)c2cc3n(n2)CCCN(Cc2ccc(C)cc2)C3=O)cc1	14.1µM*	-13.8%
Cc1cccc(NC(=O)c2nc(S(C)(=O)=O)ncc2Cl)c1	?	35.5µM*
CCc1ccc(Nc2c3c(nc4ccccc24)CCC3)cc1	25.1µM*	?
N#Cc1ccc(/C=C2\Oc3cc(O)ccc3C2=O)cc1	117.5%	12.9%
Cc1cc(C(=O)Cn2c(Cl)nc3c2c(=O)n(C)c(=O)n3C)c(C)n1C	34.8%	14.6%
CC(=O)Nc1ccc(NC(=O)C(C)OC(=O)c2ccc3c(c2)NC(=O)CS3)cc1 (stereo unspecified)	3.3%	-9.7%[1.06 µM]
COc1cc(/C=C/C(=O)c2ccccc2C)cc(OC)c1OC(F)F	?	28.2µM*
Cc1cccc(-c2nnc(SCCC(=O)O)o2)c1	1µM*	-8.9%
COc1ccc(C2C(C(=O)Nc3ccccc3)=C(C)Nc3nc(SCC(=O)c4ccc(C)cc4)nn32)cc1 (stereo unspecified)	0.0%	2.4%
Cc1ccc(Sc2ccc(N3CCCC(C(=O)Nc4ccc(Cl)cc4)C3)nn2)cc1 (stereo unspecified)	16.0%	24.4%
Cc1csc2nc(-c3cccc(NC(=O)c4ccccc4F)c3)cn12	115.8%	20.1%
CCOc1ccc(-n2c(=O)c3c(C)c(C)sc3n(Cc3ccc(C(C)(C)C)cc3)c2=O)cc1	-3.7%	3.5%
